In the supplement of paper PMC6609913:
Structures can show the parent of a compound that is named as a salt. ± gives the standard deviation of the averaged measurements. Whole data set: some 1,300 compounds, median “normalised cell viability” near 1, cut for the lowest 2% near 0.15. The sample holds the lowest values, similar compounds and a random draw of the others, so the mix is not that of the screen.

Test system: V-C8 + BRCA2 (BRCA2-proficient hamster cells)
Experiment: normalised cell viability (fraction of plate median); higher = more viable cells (less toxic)
Conditions: 5 µM
How it was run: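 Cell viability was measured with a resazurin assay, normalised to the plate median (modified robust per cent of sample) and averaged over triplicate wells. Hamster V-C8 cells lacking BRCA2 and V-C8 cells with BRCA2 restored were seeded in 96-well plates. After 24 h, library drugs from 10 mM DMSO stocks were added at a final 5 μM in 100 μl medium and left for 3 days (screen 1) or 6 days (screen 2), with solvent-only wells alongside.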

Structure (SMILES)	normalised cell viability (treatment time: 3 days)	normalised cell viability (treatment time: 6 days)
Cc1ccc(Cl)c(Nc2ccccc2C(=O)O)c1Cl [Meclofenamic acid sodium salt monohydrate]	1.02 ± 0.068	1.08 ± 0.084
N#Cc1ccc(C2CCCc3cncn32)cc1 (stereo not drawn) [Fadrozole hydrochloride]	0.955 ± 0.11	0.949 ± 0.078
CCCCC(C)(O)C/C=C/[C@H]1[C@H](O)CC(=O)[C@@H]1CCCCCCC(=O)OC (mixture of isomers) [Misoprostol]	0.976 ± 0.09	1.03 ± 0.024
CC(=O)[C@@]12O[C@](C)(c3ccccc3)O[C@@H]1C[C@H]1[C@@H]3CCC4=CC(=O)CC[C@]4(C)[C@H]3CC[C@@]12C [Algestone acetophenide]	0.968 ± 0.025	1.07 ± 0.1
N=C(N)NC(=N)NCCc1ccccc1 [Phenformin hydrochloride]	1.01 ± 0.029	0.9752 ± 0.0082
CO[C@H]1C[C@H](O[C@H]2[C@H](C)[C@@H](O[C@@H]3O[C@H](C)C[C@H](N(C)C)[C@H]3OC(C)=O)[C@@H](C)C[C@@]3(CO3)C(=O)[C@H](C)[C@@H](OC(C)=O)[C@@H](C)[C@@H](C)OC(=O)[C@@H]2C)O[C@@H](C)[C@@H]1OC(C)=O [Troleandomycin]	1.08 ± 0.027	1.06 ± 0.04
CN(N=O)C(=O)N[C@@H](C=O)[C@@H](O)[C@H](O)[C@H](O)CO [Streptozotocin]	1.07 ± 0.073	1.06 ± 0.053
CC(=O)NC[C@H]1CN(c2ccc(N3CCOCC3)c(F)c2)C(=O)O1 [Linezolid]	1.06 ± 0.11	1.04 ± 0.04
CC1CNc2c(cccc2S(=O)(=O)N[C@@H](CCCNC(=N)N)C(=O)N2CC[C@@H](C)C[C@@H]2C(=O)O)C1 (stereo partly drawn) [Argatroban]	1.203 ± 0.0019	1.12 ± 0.14
O=C(O)c1ccccc1OP(=O)(O)O [Fosfosal]	0.966 ± 0.055	1.06 ± 0.1
CCN(CCO)CCCC(C)Nc1ccnc2cc(Cl)ccc12 (stereo not drawn) [Hydroxychloroquine sulfate]	0.606 ± 0.024	0.666 ± 0.032
O=S(=O)(O)CCS [Mesna]	1.06 ± 0.07	1.02 ± 0.024
O=C(O[C@@H]1C[C@@H]2C[C@H]3C[C@H](C1)N2CC3=O)c1c[nH]c2ccccc12 [Dolasetron mesilate]	1.06 ± 0.19	1.02 ± 0.03
COCCCC/C(=N\OCCN)c1ccc(C(F)(F)F)cc1 [Fluvoxamine maleate]	0.97 ± 0.029	1.17 ± 0.13
O=C1c2c(O)ccc(O)c2C(=O)c2c(NCCNCCO)ccc(NCCNCCO)c21 [Mitoxantrone dihydrochloride]	0.123 ± 0.0098	0.124 ± 0.0098
N=C(N)N/N=C/c1c(Cl)cccc1Cl [Guanabenz acetate]	1.1 ± 0.022	1.01 ± 0.082
CNC(=C[N+](=O)[O-])NCCSCc1csc(CN(C)C)n1 [Nizatidine]	1 ± 0.012	1.05 ± 0.042

Structure (SMILES)	normalised cell viability (treatment time: 3 days)	normalised cell viability (treatment time: 6 days)
Clc1ccc(C(c2ccccc2Cl)C(Cl)Cl)cc1 (stereo not drawn) [Mitotane]	1.02 ± 0.035	1.01 ± 0.076
OCC(O)CN1CCN(c2ccccc2)CC1 (racemic) [Dropropizine (R,S)]	1.07 ± 0.041	0.9583 ± 0.0092
N=C(NCCCCCCNC(=N)NC(=N)Nc1ccc(Cl)cc1)NC(=N)Nc1ccc(Cl)cc1 [Chlorhexidine]	0.117 ± 0.0076	0.103 ± 0.0066
CCN(CC)CCN[C@@H](C(=O)OCCC(C)C)c1ccccc1 [Camylofine chlorhydrate]	0.957 ± 0.014	0.998 ± 0.096
CC(=O)Oc1cccc2c1C(=O)c1c(OC(C)=O)cc(C(=O)O)cc1C2=O [Diacerein]	0.749 ± 0.038	0.796 ± 0.027
O=C(NCC1CCCCN1)c1cc(OCC(F)(F)F)ccc1OCC(F)(F)F (stereo not drawn) [Flecainide acetate]	1.12 ± 0.066	1.02 ± 0.12
CCCCN1CCCCC1C(=O)Nc1c(C)cccc1C (stereo not drawn) [Bupivacaine hydrochloride]	0.962 ± 0.049	1.03 ± 0.038
C=C1/C(=C\C=C2/CCC[C@]3(C)[C@@H]([C@H](C)CCCC(C)C)CC[C@@H]23)C[C@@H](O)C[C@@H]1O [Alfacalcidol]	0.751 ± 0.062	0.719 ± 0.094
CCN(CC)C(=O)/C(C#N)=C/c1cc(O)c(O)c([N+](=O)[O-])c1 [Entacapone]	0.944 ± 0.013	1.03 ± 0.03
CCC1NC(=O)c2cc(S(N)(=O)=O)c(Cl)cc2N1 (stereo not drawn) [Quinethazone]	0.989 ± 0.058	0.989 ± 0.073
Nc1ccc(S(=O)(=O)Nc2ncccn2)cc1 [Sulfadiazine]	1.01 ± 0.068	1.024 ± 0.0048
CCOC(=O)[C@H](CCc1ccccc1)N[C@H]1CCc2ccccc2N(CC(=O)O)C1=O [Benazepril HCl]	1.03 ± 0.018	1.07 ± 0.029
CN1CCCC(CC2c3ccccc3Sc3ccccc32)C1 (stereo not drawn) [Metixene hydrochloride]	0.867 ± 0.014	0.888 ± 0.012
CC(C)NCC(O)c1cc(O)cc(O)c1 (stereo not drawn) [Metaproterenol sulfate, orciprenaline sulfate]	1.03 ± 0.023	1.04 ± 0.02
O=C(CCCCC(=O)Nc1c(I)cc(I)c(C(=O)O)c1I)Nc1c(I)cc(I)c(C(=O)O)c1I [Iodipamide]	1.07 ± 0.05	1.02 ± 0.06
CC(C)NCC(O)c1ccc(O)c(O)c1 (single isomer, unassigned; (+)) [(+)-Isoproterenol (+)-bitartrate salt]	1 ± 0.048	1.05 ± 0.07
O=C(CCCN1CCC(O)(c2ccc(Br)cc2)CC1)c1ccc(F)cc1 [Bromperidol]	0.976 ± 0.027	0.979 ± 0.038
